Results from PubChem BioAssay AID504558 (Broad Institute, 2011).
In all, about 350,000 compounds went through this assay and about 2,400 (0.69%) were called active. Shown is part of a subset that was picked to be rich in actives. A number with no mark means an inactive call. Cut-off read from the data, not from the text of the source: active = inhibition above about 41%; inconclusive = no clear call, values can overlap the other calls; inactive = below that.

Assay: blockers of LMP1-induced NF-kB reporter signal – cell-based, luminescence, single point, primary screen (AID 504558);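 note: 0% = neutral control wells and 100% = reference inhibitor control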
Conditions: LMP1-induced NF-kappaB luciferase reporter cells, at 12.5 µM, stronger effect = higher value
CCN1C[C@@H]2[C@@H]3C(=O)N(Cc4ccccc4)C(=O)[C@@H]3[C@](Cc3ccccc3)(C(=O)OC)N2C1=NC1CCCCC1 showed an inhibition of 0.675%. C#CCN(C[C@@H]1[C@@H](OC(=O)NC2CC2)[C@@H](OC(=O)NC2CC2)Cn2c(=O)ccc(=O)n21)S(=O)(=O)c1ccc(C)cc1 gave an inhibition of 4.07%. Cc1csc(SCC(=O)Nc2ccc(C)c(S(=O)(=O)N(C)C)c2)n1 showed an inhibition of -5.08%. CCCNC(=O)C1CC(=O)N(c2ccc(OCc3ccccc3)cc2)C1 (centres undefined) showed an inhibition of -15.7%. With CCc1c(N=O)c(-c2ccccc2)n(O)[n+]1[O-] the inhibition was -1.78%. For O=C(N=C1SC2CS(=O)(=O)CC2N1Cc1ccccc1)c1ccccc1 (centres undefined), the inhibition was 1.35%. In the case of Oc1c(CN2CCCC2)cc(COCc2ccccc2)c2cccnc12, the inhibition is reported as 69% (active). Compound COc1ccc(C(C)=O)cc1CSc1nc2nc(C)cc(C)n2n1 has an inhibition of 6.79%. For CC(C)c1cc(C(=O)N(C)C2CCCN(Cc3ccccc3F)C2)n(C)n1 (centres undefined), the inhibition was 3.75%. In the case of Cc1ccc([C@H]2N[C@]3(CCCN(Cc4ccccc4)C3=O)[C@H]3C(=O)N(Cc4ccccc4)C(=O)[C@@H]23)cc1, the inhibition is reported as 4.09%. In the case of CCC(C)Cn1c(O)cc2nn(-c3nc4ccccc4s3)c(=O)c-2c1C (centres undefined), the inhibition is reported as 51.8% (active). For C[C@@H]1CN([C@@H](C)CO)C(=O)c2c(c3ccccc3n2C)-c2ccccc2CO[C@H]1CN(C)C(=O)C1CC1, the inhibition was -4.84%. In the case of COc1ccc(C(=O)/C=C/Nc2ccccn2)cc1, the inhibition is reported as 67% (active). With COc1ccc(-c2cn3ccc(C)cc3n2)cc1 the inhibition was 48.2% (active). With COc1ccc(NC(=O)N2CCCC2C(=O)NCc2ccccc2Cl)cc1 (centres undefined) the inhibition was 86.6% (active). In the case of CC1=C(C(=O)N2CCOCC2)CC(CC(=O)NCc2cccc3ccccc23)C(=O)N1CCC1=CCCCC1 (centres undefined), the inhibition is reported as -1.54%. For CCOc1ccc(NS(=O)(=O)c2ccc(C(=O)NCC3CCCO3)cc2)cc1 (centres undefined), the inhibition was -2.59%. For CC(OC(=O)c1ccc(NC(=O)CC#N)cc1)C(=O)Nc1ccc(S(=O)(=O)N2CCCC2)cc1 (centres undefined), the inhibition was -2.22%. With O=C(c1ccc(N2CCCC2=O)cc1)N1CCN(c2ccc(C(F)(F)F)cc2[N+](=O)[O-])CC1 the inhibition was 5.85%. Cc1ccccc1C1=N/C(=C/c2cccnc2)C(=O)O1 showed an inhibition of 3.85%. Work on C[C@@H]1CN([C@@H](C)CO)C(=O)CCCn2nncc2CO[C@H]1CN(C)Cc1ccc(C(F)(F)F)cc1 yielded an inhibition of -1.15%. For O=C(O)c1ccc(N/N=C/c2ccc3ncccc3c2)cc1, the inhibition was 44.3% (active). C[C@@H]1CN([C@@H](C)CO)C(=O)c2cc(NS(C)(=O)=O)ccc2O[C@@H](C)CCCCO[C@H]1CN(C)C(=O)Nc1ccc2c(c1)OCO2 showed an inhibition of -2.68%. Compound CC(=O)c1ccccc1NC(=O)COC(=O)C1COc2ccccc2O1 (centres undefined) has an inhibition of -0.0295%. Work on CC1CCCC(NC(=O)COC(=O)c2ccccc2C(=O)N(C)C2CCCCC2)C1C (centres undefined) yielded an inhibition of -11.2%. Work on O=C(O)C(=Cc1ccc([N+](=O)[O-])cc1)CCc1ccccc1 yielded an inhibition of 2.53%. For O=C1CCCN2N=C(SCC(=O)Nc3ccc(Br)cc3)SC2=N1, the inhibition was 46.9% (active). Work on O=C(C1=C[C@H](c2coc3ccccc3c2=O)C[C@H](OCc2ccc(CO)cc2)O1)N1CCOCC1 yielded an inhibition of -1.64%. In the case of O=C(CSc1nc2cc3c(cc2c(=O)n1CCC1=CCCCC1)OCO3)NCc1ccco1, the inhibition is reported as 44.3% (active). With COc1cc(C(=O)OCCCN2CCOCC2)cc(OC)c1OC the inhibition was 1.26%. With COc1ccc(-c2ccc(CN3C(CC(C)C)C(=O)N(Cc4cn(CC5CCCCC5)nn4)CCS3(=O)=O)cc2)cc1 (centres undefined) the inhibition was 17.4%. CCOC(=O)c1c(NC(=O)COC(=O)c2ccc(S(=O)(=O)C(F)F)cc2)sc(C(=O)N(C)C)c1C showed an inhibition of 1.83%. Work on CCNC(=S)N1CCN(c2ncccn2)CC1 yielded an inhibition of -18.8%. In the case of CN1CCN(c2ccncc2S(=O)(=O)N2CCCC2)CC1, the inhibition is reported as -0.542%. In the case of Cc1ccc2nc(-c3ccc(Br)cc3)cn2c1, the inhibition is reported as 63.8% (active). For COc1ccccc1NC(=O)c1ccc2nc(N3C(=O)CCC3=O)sc2c1, the inhibition was -13.5%. With COc1ccc(-c2csc(Nc3cccc(C)n3)n2)cc1OC the inhibition was 56.6% (active). With Brc1ccc2ncnc(NCc3cccnc3)c2c1 the inhibition was 27.2%. Compound CCN(CC)C(=O)N(CC)Cc1ccccc1 has an inhibition of 2.28%. Compound O=C1c2ccccc2C(O)N1Cc1ccccc1Cl (centres undefined) has an inhibition of -5.54%. In the case of C=CCOc1cccc(C2C(C(=O)c3ccc(C)o3)=C(O)C(=O)N2CCN2CCOCC2)c1 (centres undefined), the inhibition is reported as 1.89%. O=C(CSCc1ccc(Br)cc1)Nc1ccc(S(=O)(=O)N2CCCCCC2)cc1 gave an inhibition of -7.38%. In the case of NC(=O)C1(Nc2ccc([N+](=O)[O-])cc2)CCCC1, the inhibition is reported as 58.8% (active). O=C(c1ccccc1)N1CCN(c2cc(-c3ccccc3)nc3cc(-c4cccc(Cl)c4)nn23)CC1 gave an inhibition of -2.14%. In the case of O=C(C[n+]1ccccc1)N/N=C/c1ccc(O)cc1, the inhibition is reported as 45.7% (active). In the case of C[C@H]1CN([C@@H](C)CO)C(=O)CCCn2cc(nn2)CO[C@@H]1CN(C)S(=O)(=O)c1ccccc1C#N, the inhibition is reported as 6.79%. With Cc1ccc(/C=N/NC(=O)C2=NNC(c3ccccc3)(c3ccccc3)C2)c(O)c1 the inhibition was 61.6% (active). With Cc1cccc(C)c1NC(=O)CNC(=O)c1ccc(N2CCOCC2)c([N+](=O)[O-])c1 the inhibition was -0.676%. Compound Cc1ccc([C@H]2C[C@H](O)[C@@H](n3cc(COC(=O)c4ccccc4)nn3)CN2CC2CCCCC2)cc1 has an inhibition of 4.84%. CC1CCN(C(=O)CSc2nnc(-c3ccco3)n2N)CC1 gave an inhibition of -6.21%. For O=C(CSc1c2c(nc3ccc(Cl)cc13)CCCC2)NCc1ccco1, the inhibition was 19.1%. Cc1onc(-c2ccccc2)c1-c1nnc(COC(=O)c2ccc(N(C)C)cc2)o1 showed an inhibition of 16.7%. Work on CC(C)(C)N(Cc1ccccc1)C(=O)c1ccncc1 yielded an inhibition of 11.5%. Work on Cc1cccn2c(=O)c3cc(C(=O)NC4CCCCC4)sc3nc12 yielded an inhibition of -2.71%. Work on CCc1ccccc1OCC(=O)Nc1nnc(C2CC2)s1 yielded an inhibition of -2.82%. Compound Cc1nc2ccccc2nc1CC(O)(c1ccccc1)c1ccccc1 has an inhibition of -2.04%. With COc1ccc(-c2cnc3c(c2)C(=O)N([C@H](C)CO)C[C@@H](C)[C@H](CN(C)Cc2ccccc2)O3)cc1 the inhibition was -7.99%. Compound CC1(C)C2CCC1(C)C(OC(=O)c1ccc(O)cc1)C2 (centres undefined) has an inhibition of -2.13%. O=C(NN=Cc1ccc2c(c1)CCC2)c1ccccc1O showed an inhibition of -10.8%.
